According to the supplement of paper PMC10849652:
Targets with a hit are over-represented here; the source holds about 7,900 in all. About 0.6% of all pairs of compound and target were hits.

How the values were obtained:
Assay in all cases: log2 fold change, soluble protein after heating vs DMSO (PISA); higher = thermal stabilisation; K562 cells, 10 uM, 30 min; active = over 0.2 and 3.5 SD of the protein, either way, in both replicates (recomputed)
[1] = compound: NC(=O)Nc1cc(-c2cccc(F)c2)sc1C(=O)N[C@H]1CCCNC1
How it was run: (§1)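 For each measurement, 10 μM compound was applied for 30 min to K562 cells at 2×10^6 cells/mL. Aliquots were heated for 3 min across 48°C-58°C, pooled, and extracted in PBS with 0.5% NP-40 at 4°C; the supernatant after 21,000xg for 90 min was soluble protein. This was quantified by TMTpro 16plex LC-MS/MS with channel sums equalised, and thermal stability was reported relative to control samples from duplicates, on a log2 fold-change scale.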

[2] = compound: NC(=O)c1cnc(N[C@@H]2CCCC[C@@H]2N)nc1Nc1cccc(-n2nccn2)c1
How it was run: as §1

[3] = compound: NC1(c2ccc(-c3nc4ccn5c(=O)[nH]nc5c4cc3-c3ccccc3)cc2)CCC1
How it was run: as §1

[4] = compound: NCC(=O)Nc1ccc(-n2nc(C(F)(F)F)cc2-c2ccc3c(ccc4ccccc43)c2)cc1
How it was run: as §1

[5] = compound: Nc1ccccc1NC(=O)c1ccc(CNC(=O)OCc2cccnc2)cc1 [entinostat]
How it was run: as §1

[6] = compound: O=C(CCCCCCC(=O)Nc1ccccc1)NO [vorinostat]
How it was run: as §1

[7] = compound: O=C(CCCCCCNC(=O)c1cnc(N(c2ccccc2)c2ccccc2Cl)nc1)NO [citarinostat]
How it was run: as §1

[8] = compound: O=C(O)c1ccc2c(c1)nc(Nc1cccc(Cl)c1)c1ccncc12 [silmitasertib]
How it was run: as §1

[9] = compound: O=C1NC(=O)C(c2cnc3ccccn23)=C1c1cn2c3c(cc(F)cc13)CN(C(=O)N1CCCCC1)CC2
How it was run: as §1

[10] = compound: c1cc(OCCN2CCCCC2)cc(-c2n[nH]c3ccc(-c4nnc[nH]4)cc23)c1
How it was run: as §1

[11] = compound: c1cn2cc(-c3ccc4cn[nH]c4c3)nc(Nc3ccc(N4CCOCC4)cc3)c2n1 [entospletinib]
How it was run: as §1

Measured: log2 fold change

CRKL (UniProt P46109)
active: [1] -1.11
inactive: [2] -0.019 | [3] -0.015 | [4] -0.005 | [5] 0.004 | [6] 0.023 | [7] 0.005 | [8] 0.066 | [9] -0.031 | [10] -0.064 | [11] 0.014

CIZ1 (UniProt Q9ULV3)
inactive: [1] -0.031 | [2] -0.087 | [3] -0.053 | [4] -0.022 | [5] -0.032 | [6] 0.036 | [7] 0.023 | [8] 0.026 | [9] 0.074 | [10] -0.045 | [11] -0.012

CSNK2B (UniProt P67870)
Sequence of UniProt P67870 (P67870 whole entry, looked up): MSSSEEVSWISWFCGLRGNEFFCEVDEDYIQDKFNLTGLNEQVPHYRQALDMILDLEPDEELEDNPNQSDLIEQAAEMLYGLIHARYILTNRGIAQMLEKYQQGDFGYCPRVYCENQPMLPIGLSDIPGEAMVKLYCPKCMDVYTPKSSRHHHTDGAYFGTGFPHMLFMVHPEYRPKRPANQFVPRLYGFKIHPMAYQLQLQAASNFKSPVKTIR
active: [8] 0.377
inactive: [1] -0.017 | [2] 0 | [3] 0.006 | [4] 0.084 | [5] -0.008 | [6] 0.021 | [7] 0.036 | [9] -0.011 | [10] -0.02 | [11] 0.077

CRK (UniProt P46108)
inactive: [2] 0.004 | [3] -0.063 | [4] -0.011 | [5] 0.026 | [6] -0.002 | [7] 0.061 | [8] 0.062 | [9] -0.016 | [10] -0.016 | [11] -0.022
active: [1] -0.81

CCDC59 (UniProt Q9P031)
inactive: [1] -0.033 | [2] 0.122 | [3] 0.166 | [4] 0.139 | [5] -0.149 | [6] -0.099 | [7] -0.178 | [8] 0.154 | [9] 0.21 | [10] 0.07 | [11] 0.002

CLUH (UniProt O75153)
Sequence of UniProt O75153 (O75153 whole entry, looked up): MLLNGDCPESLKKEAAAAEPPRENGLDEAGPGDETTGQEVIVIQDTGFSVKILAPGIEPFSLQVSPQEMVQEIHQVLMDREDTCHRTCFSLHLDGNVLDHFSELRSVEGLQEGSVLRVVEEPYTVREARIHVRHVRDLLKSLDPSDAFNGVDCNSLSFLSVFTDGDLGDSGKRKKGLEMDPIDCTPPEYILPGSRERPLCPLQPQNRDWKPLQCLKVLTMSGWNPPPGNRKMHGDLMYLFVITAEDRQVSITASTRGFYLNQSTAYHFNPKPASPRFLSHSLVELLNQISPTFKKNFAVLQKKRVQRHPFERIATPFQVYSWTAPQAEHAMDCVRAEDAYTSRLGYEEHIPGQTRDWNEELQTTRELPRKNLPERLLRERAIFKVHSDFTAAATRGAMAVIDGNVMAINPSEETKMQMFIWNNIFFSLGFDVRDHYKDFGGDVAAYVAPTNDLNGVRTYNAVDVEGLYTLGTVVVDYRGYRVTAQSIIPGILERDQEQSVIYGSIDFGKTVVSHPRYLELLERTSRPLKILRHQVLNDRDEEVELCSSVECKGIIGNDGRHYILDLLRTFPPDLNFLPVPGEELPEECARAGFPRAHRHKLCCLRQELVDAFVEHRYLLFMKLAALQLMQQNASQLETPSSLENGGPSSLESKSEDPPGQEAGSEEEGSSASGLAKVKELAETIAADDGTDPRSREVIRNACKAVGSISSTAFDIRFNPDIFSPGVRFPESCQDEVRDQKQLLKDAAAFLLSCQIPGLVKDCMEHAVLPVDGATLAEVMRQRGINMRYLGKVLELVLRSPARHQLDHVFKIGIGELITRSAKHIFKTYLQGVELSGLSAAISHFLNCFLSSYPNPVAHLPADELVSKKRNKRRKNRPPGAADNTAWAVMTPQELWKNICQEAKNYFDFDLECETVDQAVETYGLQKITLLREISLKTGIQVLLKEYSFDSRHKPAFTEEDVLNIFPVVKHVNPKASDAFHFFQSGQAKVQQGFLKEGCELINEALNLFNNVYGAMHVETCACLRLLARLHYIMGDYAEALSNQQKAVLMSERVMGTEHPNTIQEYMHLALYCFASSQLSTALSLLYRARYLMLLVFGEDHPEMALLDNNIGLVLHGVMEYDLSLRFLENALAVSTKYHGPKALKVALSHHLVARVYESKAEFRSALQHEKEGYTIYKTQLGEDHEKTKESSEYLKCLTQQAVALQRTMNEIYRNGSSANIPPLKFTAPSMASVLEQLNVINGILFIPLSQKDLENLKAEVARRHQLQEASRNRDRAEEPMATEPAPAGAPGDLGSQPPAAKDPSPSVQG
inactive: [1] -0.002 | [2] -0.072 | [3] 0.023 | [4] -0.025 | [5] 0.022 | [6] 0.05 | [7] -0.08 | [8] 0.063 | [9] 0.133 | [10] 0.041 | [11] 0.06

CTBS (UniProt Q01459)
Sequence of UniProt Q01459 (Q01459 whole entry, looked up): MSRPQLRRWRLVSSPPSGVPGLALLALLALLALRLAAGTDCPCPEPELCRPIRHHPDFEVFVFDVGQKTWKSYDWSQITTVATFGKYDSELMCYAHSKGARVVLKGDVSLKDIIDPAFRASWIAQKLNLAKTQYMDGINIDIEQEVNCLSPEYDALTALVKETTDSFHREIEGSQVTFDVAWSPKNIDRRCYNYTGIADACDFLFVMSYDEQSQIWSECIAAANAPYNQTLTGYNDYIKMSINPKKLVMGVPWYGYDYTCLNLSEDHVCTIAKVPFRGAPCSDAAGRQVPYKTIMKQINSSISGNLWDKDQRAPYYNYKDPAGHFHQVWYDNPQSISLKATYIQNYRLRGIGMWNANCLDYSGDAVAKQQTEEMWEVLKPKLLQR
inactive: [1] 0.088 | [2] -0.046 | [3] -0.268 | [4] -0.002 | [5] 0.058 | [6] -0.017 | [7] -0.026 | [8] -0.003 | [9] 0.051 | [10] -0.023 | [11] 0.049

CMTR1 (UniProt Q8N1G2)
inactive: [1] -0.022 | [2] -0.015 | [3] -0.135 | [4] -0.01 | [5] -0.025 | [6] 0.026 | [7] 0.002 | [8] 0.004 | [9] -0.083 | [10] -0.009 | [11] -0.016

COX5B (UniProt P10606)
inactive: [1] 0.041 | [2] 0.031 | [3] 0.053 | [4] -0.015 | [5] -0.006 | [6] -0.151 | [7] 0.02 | [8] -0.04 | [9] -0.131 | [10] 0.034 | [11] 0.005

CDC42BPA isoform 6 (UniProt Q5VT25)
inactive: [1] -0.325 | [2] -0.334 | [3] -0.06 | [4] -0.003 | [5] 0.012 | [6] 0.051 | [7] 0.115 | [8] 0.11 | [9] -0.041 | [10] -0.203 | [11] 0.112

CDAN1 (UniProt Q8IWY9)
Sequence of UniProt Q8IWY9 (Q8IWY9 whole entry, looked up): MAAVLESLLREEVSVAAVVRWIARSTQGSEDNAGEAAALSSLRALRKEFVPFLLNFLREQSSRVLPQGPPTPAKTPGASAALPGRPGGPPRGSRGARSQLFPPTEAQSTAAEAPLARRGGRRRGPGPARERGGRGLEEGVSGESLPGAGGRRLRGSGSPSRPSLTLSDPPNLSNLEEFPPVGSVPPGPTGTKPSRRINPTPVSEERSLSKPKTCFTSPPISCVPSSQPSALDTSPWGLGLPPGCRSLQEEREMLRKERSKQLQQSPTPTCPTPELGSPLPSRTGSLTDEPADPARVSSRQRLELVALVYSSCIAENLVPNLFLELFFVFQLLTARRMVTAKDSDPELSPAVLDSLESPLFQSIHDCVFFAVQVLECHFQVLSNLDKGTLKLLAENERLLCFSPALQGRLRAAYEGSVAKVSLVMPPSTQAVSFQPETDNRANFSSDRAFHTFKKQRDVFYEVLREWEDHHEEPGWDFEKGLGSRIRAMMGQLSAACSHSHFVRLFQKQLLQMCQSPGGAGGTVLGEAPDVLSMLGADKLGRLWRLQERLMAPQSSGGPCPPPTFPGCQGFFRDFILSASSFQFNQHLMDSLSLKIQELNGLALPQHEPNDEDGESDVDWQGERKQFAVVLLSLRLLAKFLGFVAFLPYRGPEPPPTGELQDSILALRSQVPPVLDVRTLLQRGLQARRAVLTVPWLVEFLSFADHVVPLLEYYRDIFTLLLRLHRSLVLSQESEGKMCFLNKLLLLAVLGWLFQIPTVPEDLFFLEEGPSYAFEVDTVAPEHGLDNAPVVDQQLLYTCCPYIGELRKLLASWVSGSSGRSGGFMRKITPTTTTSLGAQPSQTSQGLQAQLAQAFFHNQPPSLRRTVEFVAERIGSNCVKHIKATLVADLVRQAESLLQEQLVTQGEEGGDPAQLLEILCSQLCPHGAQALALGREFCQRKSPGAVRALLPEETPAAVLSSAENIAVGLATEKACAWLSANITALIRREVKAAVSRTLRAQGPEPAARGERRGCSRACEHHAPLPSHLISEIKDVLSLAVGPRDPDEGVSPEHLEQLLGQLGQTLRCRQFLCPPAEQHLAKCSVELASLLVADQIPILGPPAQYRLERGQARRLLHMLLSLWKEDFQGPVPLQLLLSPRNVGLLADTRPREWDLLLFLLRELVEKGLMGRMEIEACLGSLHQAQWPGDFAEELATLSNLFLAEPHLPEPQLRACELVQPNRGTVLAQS
inactive: [1] -0.033 | [2] -0.042 | [3] -0.192 | [4] -0.091 | [5] 0.051 | [6] 0.022 | [7] -0.011 | [8] 0.095 | [9] 0.036 | [10] -0.018 | [11] 0.023

COA6 isoform 2 (UniProt Q5JTJ3)
inactive: [1] 0.034 | [2] 0.106 | [3] -0.009 | [4] -0.018 | [5] -0.003 | [6] -0.024 | [7] 0.053 | [8] 0.01 | [9] 0.011 | [10] -0.041 | [11] 0.004

CDK19 (UniProt Q9BWU1)
inactive: [1] -0.131 | [2] -0.135 | [3] -0.093 | [4] -0.018 | [5] -0.085 | [6] 0.016 | [7] -0.265 | [8] 0.327 | [9] 0.16 | [10] -0.089 | [11] -0.013

COPS3 (UniProt Q9UNS2)
inactive: [1] 0 | [2] -0.034 | [3] -0.002 | [4] 0.011 | [5] 0.002 | [6] -0.003 | [7] 0.014 | [8] -0.02 | [9] -0.021 | [10] -0.019 | [11] 0.011

CSTF2 (UniProt P33240)
Sequence of UniProt P33240 (P33240 whole entry, looked up): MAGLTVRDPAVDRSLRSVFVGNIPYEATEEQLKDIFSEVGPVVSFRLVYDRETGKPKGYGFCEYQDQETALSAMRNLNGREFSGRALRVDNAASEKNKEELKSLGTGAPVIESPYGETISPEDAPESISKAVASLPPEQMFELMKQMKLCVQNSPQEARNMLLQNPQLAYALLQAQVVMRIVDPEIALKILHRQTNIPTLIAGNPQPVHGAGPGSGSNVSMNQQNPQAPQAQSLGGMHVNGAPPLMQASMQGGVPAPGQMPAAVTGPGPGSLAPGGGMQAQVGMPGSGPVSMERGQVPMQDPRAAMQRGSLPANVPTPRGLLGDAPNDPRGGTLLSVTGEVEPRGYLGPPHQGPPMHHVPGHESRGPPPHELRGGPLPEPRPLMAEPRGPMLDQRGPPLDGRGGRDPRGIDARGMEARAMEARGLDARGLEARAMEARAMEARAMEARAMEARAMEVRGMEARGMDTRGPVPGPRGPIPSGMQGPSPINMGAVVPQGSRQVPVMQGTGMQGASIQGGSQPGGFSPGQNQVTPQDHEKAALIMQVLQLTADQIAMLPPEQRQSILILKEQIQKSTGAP
inactive: [1] 0.015 | [2] -0.054 | [3] 0.086 | [4] -0.031 | [5] -0.028 | [6] -0.08 | [7] -0.011 | [8] 0.07 | [9] -0.049 | [10] -0.042 | [11] 0.022

CDK8 (UniProt P49336)
Sequence of UniProt P49336 (P49336 whole entry, looked up): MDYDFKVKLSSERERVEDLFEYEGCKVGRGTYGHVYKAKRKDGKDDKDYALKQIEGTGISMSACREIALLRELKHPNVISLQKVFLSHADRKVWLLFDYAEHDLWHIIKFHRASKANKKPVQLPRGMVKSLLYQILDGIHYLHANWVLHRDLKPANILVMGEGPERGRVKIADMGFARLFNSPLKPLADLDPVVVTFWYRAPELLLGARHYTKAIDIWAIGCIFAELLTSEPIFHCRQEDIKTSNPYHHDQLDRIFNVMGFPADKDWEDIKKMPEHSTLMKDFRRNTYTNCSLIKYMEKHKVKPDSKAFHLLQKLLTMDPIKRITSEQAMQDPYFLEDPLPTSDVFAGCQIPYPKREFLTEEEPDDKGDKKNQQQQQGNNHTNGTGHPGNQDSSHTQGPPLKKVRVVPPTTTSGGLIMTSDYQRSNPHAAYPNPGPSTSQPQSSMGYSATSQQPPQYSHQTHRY
inactive: [1] -0.038 | [2] 0.011 | [3] 0.036 | [4] 0.014 | [5] -0.152 | [6] 0.038 | [7] -0.002 | [8] 0.175 | [9] 0.036 | [10] -0.019 | [11] -0.037

COMT (UniProt P21964)
active: [2] 0.356
inactive: [1] -0.052 | [3] -0.015 | [4] -0.022 | [5] -0.022 | [6] -0.054 | [7] 0.052 | [8] -0.057 | [9] -0.086 | [10] 0.015 | [11] 0.017

C4A (UniProt P0C0L4)
inactive: [1] -0.024 | [2] -0.016 | [3] -0.129 | [4] 0 | [5] 0.021 | [6] 0.265 | [7] -0.071 | [8] 0.059 | [9] 0.038 | [10] 0.146 | [11] 0.149

COX6B1 (UniProt P14854)
Sequence of UniProt P14854 (P14854 whole entry, looked up): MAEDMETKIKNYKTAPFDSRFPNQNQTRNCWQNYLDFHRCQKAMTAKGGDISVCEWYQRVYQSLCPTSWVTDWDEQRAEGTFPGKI
inactive: [1] -0.039 | [2] -0.019 | [3] -0.146 | [4] 0.007 | [5] 0.085 | [6] -0.06 | [7] -0.007 | [8] -0.009 | [9] -0.126 | [10] -0.017 | [11] 0.078

CRLF3 (UniProt Q8IUI8)
inactive: [1] 0.016 | [2] -0.233 | [3] -0.165 | [4] -0.105 | [5] 0.025 | [6] -0.023 | [7] 0.047 | [8] 0.104 | [9] -0.003 | [10] -0.057 | [11] 0.089

CALCOCO2 isoform 4 (UniProt Q13137)
inactive: [1] -0.017 | [2] -0.075 | [4] -0.185 | [5] -0.006 | [6] -0.006 | [7] 0.035 | [8] 0.047 | [9] 0.071 | [10] -0.034 | [11] 0.005
active: [3] -0.324

CHMP4C (UniProt Q96CF2)
inactive: [1] -0.003 | [2] -0.005 | [3] -0.089 | [4] -0.043 | [5] 0.041 | [6] 0.02 | [7] -0.138 | [8] 0.028 | [9] -0.22 | [10] 0.052 | [11] 0.036

CD53 (UniProt P19397)
Sequence of UniProt P19397 (P19397 whole entry, looked up): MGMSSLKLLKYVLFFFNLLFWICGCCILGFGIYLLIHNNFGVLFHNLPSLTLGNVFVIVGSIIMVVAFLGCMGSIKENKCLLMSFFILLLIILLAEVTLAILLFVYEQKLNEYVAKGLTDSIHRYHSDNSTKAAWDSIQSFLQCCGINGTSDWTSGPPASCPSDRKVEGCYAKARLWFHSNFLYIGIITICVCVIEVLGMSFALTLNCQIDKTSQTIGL
inactive: [1] -0.15 | [2] 0.196 | [3] 0.133 | [4] 0.014 | [5] -0.044 | [6] -0.219 | [7] 0.013 | [8] -0.046 | [9] -0.037 | [10] -0.12 | [11] 0.073

CORO2A (UniProt Q92828)
Sequence of UniProt Q92828 (Q92828 whole entry, looked up): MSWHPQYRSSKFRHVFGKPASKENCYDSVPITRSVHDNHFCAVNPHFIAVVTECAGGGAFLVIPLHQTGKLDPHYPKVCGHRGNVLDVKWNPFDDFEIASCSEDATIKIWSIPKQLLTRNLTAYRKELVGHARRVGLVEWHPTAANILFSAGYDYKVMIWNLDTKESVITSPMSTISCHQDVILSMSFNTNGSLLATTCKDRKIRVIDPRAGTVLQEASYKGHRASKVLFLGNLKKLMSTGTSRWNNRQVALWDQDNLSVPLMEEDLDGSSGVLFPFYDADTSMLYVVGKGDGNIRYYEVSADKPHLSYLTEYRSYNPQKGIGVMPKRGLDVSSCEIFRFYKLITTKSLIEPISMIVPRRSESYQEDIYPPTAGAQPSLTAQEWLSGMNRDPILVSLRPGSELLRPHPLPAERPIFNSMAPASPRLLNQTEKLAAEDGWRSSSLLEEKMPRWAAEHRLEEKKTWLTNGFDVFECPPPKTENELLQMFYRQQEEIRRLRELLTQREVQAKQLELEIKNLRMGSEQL
inactive: [1] 0.069 | [2] -0.027 | [4] -0.085 | [5] -0.061 | [6] 0.027 | [7] -0.114 | [8] -0.019 | [10] -0.212 | [11] 0.078
active: [3] -0.287

CDK16 isoform 2 (UniProt Q00536)
inactive: [1] -0.07 | [2] -0.091 | [3] -0.104 | [4] -0.061 | [5] -0.041 | [6] -0.044 | [7] 0.061 | [8] 0.201 | [10] -0.006 | [11] -0.022
active: [9] 0.845

CCNH (UniProt P51946)
inactive: [1] -0.043 | [2] -0.009 | [3] 0.024 | [4] -0.02 | [5] -0.006 | [6] -0.028 | [7] 0.015 | [8] 0.02 | [9] -0.083 | [10] -0.027 | [11] -0.019

CLPTM1L (UniProt G5E9Z2)
inactive: [1] 0.139 | [2] 0.237 | [3] -0.175 | [4] -0.028 | [5] -0.012 | [6] 0.022 | [8] -0.05 | [9] 0.445
